Source: PubChem BioAssay
This is a sample that favours compounds with a hit; in the whole collection about 3.2% have one here.
ANO1 block: mouse TMEM16A channel inhibition, primary screen. hit rate 1.2% among 310,000. Q8BHY3. normalized B-score (activity score, 25-100; higher = stronger inhibition) at 10 µM. HEK293 TMEM16A/YFP iodide influx fluorescence, ionomycin. AID 588511;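 active = ratio plate-corrected score three or more library SD toward inhibition, starting fluorescence score within five deviations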;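 also: score derived from kinetic fluorescence span divided by baseline fluorescence per well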
CHT block: inhibits the human high affinity choline transporter; hit rate 0.86% among 310,000; B-score at 10 µM; AID 488975; Q9GZV3; CHT-expressing cells, membrane potential dye, choline response; stronger effect = lower value;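 active = B-score over 3 SD under the library average, and starting fluorescence ratio not unusually high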;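 also: choline stimulus applied at its EC90 after an EC20 pre-addition; B-score computed on integrated fluorescence ratio after choline addition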
CHT PAM: human CHT allosteric activation. Q9GZV3. CHT-expressing cells, membrane potential dye, choline EC20; stronger effect = higher value; LV-AA mutant CHT in HEK293 cells. B-score at 10 µM. hit rate 0.49% among 310,000. AID 488977;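 active = initial fluorescence not abnormally high and integrated response B-score, plate-corrected, over 3 SD above library mean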
TMEM16A act: mouse TMEM16A channel activation, primary screen | Q8BHY3 | HEK293 TMEM16A/YFP-H148Q/I152L, iodide quench fluorescence; stronger effect = lower value | B-score at 10 µM | hit rate 0.3% among 340,000 | AID 623877;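 active = fluorescence-ratio B-score plate-corrected deviation score at least 3 library SD below zero, with starting fluorescence score within 5 deviations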;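 also: channel opened by trigger with iodide after compound preincubation; score built on the fluorescence ratio of max minus min over baseline; more negative score means more quench and so TMEM16A activation or potentiation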
Kir21 inh: Kir2.1 (mouse) channel inhibition | P35561 | HEK293-Kir2.1, FluxOR thallium flux fluorescence; stronger effect = lower value | B-score at 10 µM | hit rate 0.85% among 310,000 | AID 1672;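 active = fluorescence ratio B-score at or below minus 3 SD of library scores, with starting-brightness B-score within 2 SD, cut at about -4.2 in these data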;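 also: channel flux triggered by added potassium and thallium sulfate stimulus; B-score of peak minus minimum fluorescence over baseline after thallium stimulus; more negative B-score means stronger Kir2.1 block with less thallium influx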
Rce1 inhib: blocks yeast Ras-converting enzyme. Q03530. yeast membranes, quenched prenylated peptide cleavage fluorescence. calls only. hit rate 0.27% among 290,000. AID 2563;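 active = fall in fluorescence gain of 50% or more versus controls, with final raw signal at or below 3038400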;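 also: plate controls were neutral control wells for no effect and wells lacking membranes for full effect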
Target sequence (Q03530 whole entry, looked up): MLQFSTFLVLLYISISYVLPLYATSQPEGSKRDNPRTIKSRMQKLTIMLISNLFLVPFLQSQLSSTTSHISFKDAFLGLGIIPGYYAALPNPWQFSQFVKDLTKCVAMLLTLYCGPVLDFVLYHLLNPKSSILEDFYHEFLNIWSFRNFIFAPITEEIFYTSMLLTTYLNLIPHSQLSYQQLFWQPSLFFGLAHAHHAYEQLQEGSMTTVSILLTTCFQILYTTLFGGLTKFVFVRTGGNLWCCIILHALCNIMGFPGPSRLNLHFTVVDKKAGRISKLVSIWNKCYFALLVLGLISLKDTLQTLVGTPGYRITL
* = called active by the depositor; i = inactive; x = no result given; + = active, no number.

SMILES	ANO1 block	CHT block	CHT PAM	TMEM16A act	Kir21 inh	Rce1 inhib
CC1(C)CC[C@]2(C(=O)O[C@@H]3OC(CO)[C@@H](O)[C@H](O)[C@H]3O)CC[C@]3(C)C(=CCC4[C@@]5(C)CC[C@H](O[C@@H]6OC(C(=O)O)[C@@H](O)[C@H](O)[C@H]6O)C(C)(C)C5CC[C@]43C)[C@@H]2C1 (stereo partly drawn)	x	x	x	-8.8*	x	x
O=C(O)CCC(=O)c1ccc(-c2ccccc2)cc1	i	i	i	i	1.1	+
C=CCc1c(C)nc(C)nc1N/N=C/c1ccccc1O	25*	i	i	i	-1.7	i
O=C(CSCC(=O)N1CCCCC1)Nc1nc(-c2cccs2)cs1	25*	i	i	i	0.73	i
CCCc1nc(SCC(=O)N2CCc3ccccc3C2)c2ccccc2n1	i	i	i	i	-5.6*	i
CCS(=O)(=O)c1ncc(Cl)c(C(=O)Nc2ccc(C)cc2)n1	i	i	i	i	-5*	i
CN(C)c1ccc(O)c2c1CC1CC3[C@@H](N(C)C)C(=O)C(C(N)=O)C(=O)[C@]3(O)C(=O)C1C2=O (stereo partly drawn)	x	x	x	-9.4*	x	x
CCN(CC(=O)NCc1ccc(F)cc1)C(=O)CN1CCN(c2cc(Cl)ccc2C)CC1	i	i	i	i	-0.75	x
COc1ccc(NC(=O)Cn2c3ccccc3c3nc4n(c(=O)c32)CCS4)cc1OC	i	i	i	-54*	0.28	i
COc1ccc(/C(N)=N/OC(=O)CSc2ccc(C)cc2)cc1	100*	i	i	i	-2.6	x
COc1ccccc1Oc1coc2c(CN3CCOCC3)c(O)ccc2c1=O	i	i	i	i	-0.98	i
COc1ccc(CC(=O)Nc2cccc(-c3nnc(-c4cccc(C)c4)o3)c2)cc1OC	100*	i	i	i	0.82	i
CCOC(=O)c1c(C)n(C)c2ccc(O)c(CN(CC)CC)c12	i	i	i	i	-0.07	i
Cn1c(N)c(C(=O)COC(=O)c2ccc(-c3ccccc3)cc2)c(=O)n(C)c1=O	x	x	x	i	x	x
O=C(CSc1nnc(-c2ccncc2)n1Cc1ccccc1)NC1CCCc2ccccc21 (stereo not drawn)	i	i	i	i	0.1	i
Cc1ccc(CN/C=C/C(=O)c2ccc(Br)cc2)cc1	100*	i	i	i	-0.17	i
CCN(c1ccc(OC)cc1)S(=O)(=O)c1ccc(-c2cc(C)no2)s1	i	i	i	i	-0.86	i
Nc1cc(N)cc(C(=O)OCC(=O)Nc2cc(S(=O)(=O)N3CCCCC3)ccc2Cl)c1	i	i	i	i	1.1	i
CCN(CCN(C)C)C(=O)C1CCN(S(=O)(=O)c2c(C)noc2/C=C/c2ccccc2F)CC1	i	i	i	i	-5*	i
COc1ccc(Cl)cc1Nc1nc(C)nc2c1oc1ccccc12	i	i	i	i	-0.6	+
COc1ccc2[nH]cc(CCNS(=O)(=O)c3ccc(C)cc3)c2c1	i	i	i	i	-2.4	i
CC(C)OC(=O)CSc1nnc(-c2cnccn2)n1C	i	i	i	-5.8*	-0.96	i
CCCN1C=CC(=CC=C(C#N)C#N)C=C1	i	i	i	-6.5*	-5.8	i
O=C(N1CCCCC1)N1CCN(S(=O)(=O)c2ccc(Cl)cc2)CC1	i	i	i	i	0.31	i
CCOC(=O)CSC1=C(C#N)C(c2ccc(C)o2)CC(=O)N1 (stereo not drawn)	i	i	i	i	-4.4*	i
SMILES	ANO1 block	CHT block	CHT PAM	TMEM16A act	Kir21 inh	Rce1 inhib
Cc1ccc(Cn2nnc3c(=O)[nH]c(C4CCCN(C(=O)Nc5ccc(F)cc5F)C4)nc32)cc1 (stereo not drawn)	i	i	i	i	2.6	i
Cn1cc2cc(NC(N)=S)ccc2n1	i	i	i	i	0.04	i
C=CCN1C=C/C(=C\C=C(C#N)C#N)c2ccccc21	i	i	i	i	0.33	i
CC(C)n1cnnc1SCC(=O)Nc1cccnc1Cl	x	x	x	i	x	x
CNc1nc(-c2ccccn2)nnc1-c1ccccc1	i	i	i	i	0.37	i
Cc1cccc(NC(=S)NCC(C)CSc2ccc(Cl)cc2)c1 (stereo not drawn)	25*	i	i	i	-1.1	i
